# From PMC4336329 (PLoS ONE, 2015)
# In all, about 310,000 compounds went through this assay and about 14,000 (4.5%) showed an effect of 50% or more. Effects have a minus sign here. The entries come from a sample that favours strong results as a whole.
# Target: human ether-à-go-go-related gene (hERG) potassium channel (human, UniProt Q12809)
# Assay: primary screen, population patch clamp on CHO cells stably expressing hERG; higher = less effect of the substance
# 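Also: peak tail current of the secondary pulse compared with the same well before compound.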
# Sequence of human ether-à-go-go-related gene (hERG) potassium channel (Q12809 whole entry, looked up): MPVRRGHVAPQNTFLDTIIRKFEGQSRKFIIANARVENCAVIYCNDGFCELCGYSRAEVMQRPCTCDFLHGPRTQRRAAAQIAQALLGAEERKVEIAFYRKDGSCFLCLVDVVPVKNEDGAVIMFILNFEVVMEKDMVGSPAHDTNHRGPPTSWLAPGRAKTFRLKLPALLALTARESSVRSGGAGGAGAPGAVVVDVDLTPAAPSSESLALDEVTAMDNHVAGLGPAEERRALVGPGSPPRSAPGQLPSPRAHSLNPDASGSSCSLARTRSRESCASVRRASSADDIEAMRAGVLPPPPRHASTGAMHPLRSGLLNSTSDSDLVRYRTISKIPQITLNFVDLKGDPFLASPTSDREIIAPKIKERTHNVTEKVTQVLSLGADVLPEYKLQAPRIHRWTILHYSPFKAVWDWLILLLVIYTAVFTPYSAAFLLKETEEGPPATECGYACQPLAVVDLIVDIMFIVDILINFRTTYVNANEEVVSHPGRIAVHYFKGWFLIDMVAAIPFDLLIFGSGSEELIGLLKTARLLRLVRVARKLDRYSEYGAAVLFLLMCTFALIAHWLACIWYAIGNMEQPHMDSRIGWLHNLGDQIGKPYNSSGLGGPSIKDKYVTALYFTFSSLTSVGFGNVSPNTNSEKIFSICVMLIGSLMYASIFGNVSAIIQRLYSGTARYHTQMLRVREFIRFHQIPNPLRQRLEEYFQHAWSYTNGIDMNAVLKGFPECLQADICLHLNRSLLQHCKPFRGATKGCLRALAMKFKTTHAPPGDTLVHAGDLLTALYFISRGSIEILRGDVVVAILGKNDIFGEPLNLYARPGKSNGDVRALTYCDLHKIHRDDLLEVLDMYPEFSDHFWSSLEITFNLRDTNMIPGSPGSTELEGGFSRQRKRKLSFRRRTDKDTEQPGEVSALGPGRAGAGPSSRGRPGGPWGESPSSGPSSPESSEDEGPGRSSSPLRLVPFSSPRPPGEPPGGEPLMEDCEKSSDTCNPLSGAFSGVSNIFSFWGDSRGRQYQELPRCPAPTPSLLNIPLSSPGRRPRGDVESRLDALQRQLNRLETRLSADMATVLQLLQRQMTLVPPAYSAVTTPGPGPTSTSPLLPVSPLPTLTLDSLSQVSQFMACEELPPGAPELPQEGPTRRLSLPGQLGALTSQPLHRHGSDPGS
row,Structure (SMILES),"hERG current change (%, negative = inhibition) at 10uM [%]"
1,O=C(CCCc1nc2ccccc2s1)NCc1ccccc1F,-20.2
2,Cc1ccccc1CN1C[C@@H]2C[C@@H](c3cn(C)nc3-c3ccccc3)N3CCC[C@@]23C1=O,3.15
3,Cc1ccc(/C=N/N2CCN(C3c4ccccc4-c4ccccc43)CC2)s1,0.486
4,COc1ccc(C(CNCC(O)COc2c(C)ccc(C)c2C)N(C)C)cc1 (stereo not drawn),-44.1
5,C=CCN1C2CCCC1CC(NC(=O)Nc1cc(C)cc(C)c1)C2 (stereo not drawn),-51.8
6,CC(=O)c1cc2ccccc2oc1=O,2.96
7,O=[N+]([O-])c1ccc2cn(-c3ccccc3)nc2c1,-0.226
8,Cc1nn(C)c(C)c1S(=O)(=O)N(CC(=O)NCCN1CCOCC1)c1ccc(C(C)C)cc1,-2.41
9,Cc1c(NC(=O)CN2CCN(c3ccc([N+](=O)[O-])cc3)CC2)c(=O)n(-c2ccccc2)n1C,-50.1
10,CCC1(C)Cc2c(sc3c2c(=O)n(-c2ccccc2)c(=O)n3C)CO1 (stereo not drawn),5.26
11,CCCN1CCC(=O)N(CCSc2ccccc2)CC1,-15.1
12,CC1CCCCN1CCCNC(=O)c1ccc2nc(N3CCCCC3)sc2c1 (stereo not drawn),-22.8
13,Cc1ccc2nc(COc3ccc(Cl)cc3)cc(=O)n2c1,15
14,CC1CCC(C(C)C)C(OC(=O)CSc2nc(N)cc(=O)[nH]2)C1 (stereo not drawn),12.7
15,CC(=O)c1ccc(NC(=O)C(C)NCc2ccccc2Cl)cc1 (stereo not drawn),-0.834
16,Brc1ccc(CN2CCN(c3ccccc3)CC2)o1,13.8
17,Cc1ccc(S(=O)(=O)NCc2ccccc2)cc1C(=O)NC1CCCCC1,15.9
18,Cc1noc(C)c1COC(=O)COc1ccc(C#N)cc1,2.8
19,CCCCNC(=O)COC(=O)c1ccc(F)cc1Cl,-10.8
20,COc1ccc(/C=N/n2cnc3c([nH]c4ccc(F)cc43)c2=O)cc1CN1CCCC1,-68
21,Cc1ccc(NC(=O)c2cc([N+](=O)[O-])ccc2N2CCOCC2)cc1S(=O)(=O)N(C)C,-52.8

row,Structure (SMILES),"hERG current change (%, negative = inhibition) at 10uM [%]"
1,Cc1ccc(N2CC(C(=O)N3CCCc4ccccc43)CC2=O)cc1 (stereo not drawn),-18.8
2,OCC1(CCCc2ccccc2)CCN(Cc2cc(F)ccc2F)CC1,-69.5
3,O=C(C1CCCN1S(=O)(=O)c1cccc2nsnc12)N1CCN(c2ccccc2)CC1 (stereo not drawn),-69.5
4,COc1ccc(NC(=O)c2ccccc2Cl)cc1NC(=O)CN1CCOCC1,-5.99
5,Cc1ccc(NC(=S)N2CCN(CCN3C(=O)c4cccc5cccc(c45)C3=O)CC2)cc1,-1.29
6,CCN1C(=O)/C(=C/C2=Cc3ccccc3OC2C)SC1=S (stereo not drawn),14.7
7,COc1ccc(S(=O)(=O)NCc2ccc(C(=O)NCCCN3CC(C)CC(C)C3)cc2)cc1 (stereo not drawn),-28.1
8,Cc1c(NP(=O)(c2ccc(Br)cc2)c2ccc(Br)cc2)c(=O)n(-c2ccccc2)n1C,-65.7
9,Cc1csc(NC(=O)CSc2nccn2Cc2ccco2)n1,4.55
10,COc1ccccc1N1CCN(CCCCOc2ccc(F)cc2)CC1.Cl,-72.8
11,COC(=O)C1=C(C(=O)OC)[C@@H]2N(Cc3ccccc3)c3ccccc3[C@@]23C[C@@H](CO)N(C(=O)NC2CCCC2)C3=N1,-9.18
12,O=C(c1ccc2c(c1)OCO2)N1CCc2ccccc21,-2.34
13,Nc1cc(N)cc(C(=O)Nc2ccc3c(c2)C(=O)NC3=O)c1,12.1
14,COc1cc(NS(=O)(=O)c2ccc(N/C=C(\C#N)c3nc4cc(Cl)ccc4o3)cc2)nc(OC)n1,-7.44
15,COc1ccc(Cc2nnc(Nc3ccccc3)s2)cc1Br,13.9
16,CCCCCC(=O)N1CC2(CC(c3cccc(NC(=O)c4ccccc4)c3)=NO2)C[C@@H]1C(N)=O (stereo partly drawn),-54.6
17,O=C(CN1CCN(c2ccc(Cl)cc2)CC1)Nc1cccc(F)c1,-3.54
18,COCCn1c(SC2CCOC2=O)nc2ccccc2c1=O (stereo not drawn),-31
19,C/C=C(/C)C(=O)OC1c2c(ccc3ccc(=O)oc23)OC(C)(C)C1OC(=O)/C(C)=C\C (stereo not drawn),-12.3
20,O=C(c1cccc(S(=O)(=O)NCCOc2ccccc2)c1)N1CCN(c2ncccn2)CC1,-37.6
21,Cc1ccc(S(=O)(=O)N(C)C)cc1NC(=O)CN1CCN(Cc2ccccc2)CC1.Cl,-24.8
